Each structure is given as a SMILES string. Inconclusive results are not listed. The source made the active and inactive calls. The call rests on the fitted dose curve; in most records, active means well fitted inhibition curve with a large enough effect; inconclusive means small, poorly fitted or top-dose-only effect; inactive means flat fitted curve, though single readings scatter.

What all share (experiment): qHTS profiling for inhibitors of Plasmodium falciparum proliferation (AID 504749); further: nearly all actives have a fitted effect of over 60% in size
Common to all, as to conditions: P. falciparum in erythrocytes, SYBR Green DNA, 72 h; series mostly up to 28.7 µM
On the technique in general: Quantitative high-throughput screening tests each substance at several concentrations.

The test system of one assay is CP238. The method in brief:
(§1)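 Each compound contacts P. falciparum-infected red blood cells for 72 h at 37 C; lysis buffer (Tris, EDTA, saponin, Triton X, SYBR Green I) is added and fluorescence measured next morning; values normalized to controls.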

A further assay relates to CP247. The method in brief:
as §1

The next assay deals with CP250. In outline: as §1
The test system of a further assay is CP252. In outline: as §1
In a further assay the test system is CP256. In outline: as §1
The next assay has as its system CP262. The method in brief:
as §1

A further assay concerns CP265. In outline:
as §1

A further assay relates to CP266. The method in brief: as §1
A further assay has as its system CP237. In outline: as §1
A further assay has as its system CP260. In outline:
as §1
Potency means the concentration at half of the fitted maximal effect.

Regarding `Clc1ccc(Cn2c(CN3CCCC3)nc3ccccc32)cc1`, the molecule was called inactive with CP238, in the assay with CP250, with CP252, with CP256, in the assay with CP262 and in the assay on CP266. The Potency entry in the assay with CP247 and in the assay with CP265 was “inactive” throughout.
`CCN(CC)CCOC(=O)c1ccc(N)cc1`: the Potency result in the assay on CP237, with CP247 and in the assay with CP265 was “inactive” throughout. For the same molecule, the outcome in the assay on CP238, in the assay on CP250, with CP252, with CP256, in the assay with CP260 and with CP262 was inactive. In the assay with CP266, the molecule was called inactive.
In the case of `O=C(NCCN1CCOCC1)c1ccc(Cl)cc1`, the Potency entry in the assay on CP237, in the assay on CP247 and with CP265 was “inactive” in each case. Further, the call in the assay on CP238, in the assay on CP250, with CP252, in the assay with CP256, with CP260 and in the assay on CP262 was inactive. Besides, in the assay on CP266, the result was inactive.
In the case of `COc1ccc(Cc2nccc3cc(OC)c(OC)cc23)cc1OC`, the Potency entry in the assay on CP237 and in the assay on CP265 was “inactive” in each case. Moreover, the outcome in the assay on CP238, in the assay with CP250, with CP252, with CP256, with CP260 and in the assay with CP262 was inactive. In addition, the result in the assay with CP266 was inactive.
As to `Cc1cnc(C(=O)O)c[n+]1[O-]`, the Potency entry in the assay on CP237, in the assay on CP247 and with CP265 was “inactive” throughout. For the same molecule, the call in the assay on CP238, in the assay with CP250, with CP252, with CP256 and in the assay on CP262 was inactive.
For the molecule `O=c1[nH]cnc2c1ncn2[C@H]1CC[C@@H](CO)O1`, the Potency entry in the assay with CP237 and in the assay on CP247 was “inactive” in each case. For the same molecule, the call in the assay with CP238, in the assay on CP250, in the assay on CP252, in the assay on CP256, in the assay with CP262 and in the assay with CP266 was inactive.
On to `CC(=O)N[C@@H](CS)C(=O)O`, for which the Potency entry in the assay with CP237, with CP247 and with CP265 was “inactive” throughout. Moreover, the result with CP238, with CP250, with CP252, with CP256, with CP260 and in the assay on CP262 was inactive. The molecule was called inactive with CP266.
Regarding `O=C1NC(=O)C(c2ccccc2)(c2ccccc2)N1`, the Potency result with CP237, in the assay on CP247 and with CP265 was “inactive” each time. For the same molecule, the result with CP238, in the assay on CP250, in the assay with CP252, in the assay on CP256, with CP260 and in the assay on CP262 was inactive. Also, the molecule was called inactive in the assay with CP266.
For the molecule `O=C(O)c1cc(-c2ccccc2)nc2ccccc12`, the Potency entry with CP237, in the assay with CP247 and in the assay with CP265 was “inactive” each time. In addition, the outcome in the assay on CP238, with CP250, in the assay on CP252, in the assay with CP256, with CP260 and with CP262 was inactive.
Turning to `O=C(O)c1c(Cl)c(Cl)c(Cl)c(Cl)c1-c1c2cc(I)c(=O)c(I)c-2oc2c(I)c(O)c(I)cc12`, the Potency entry with CP237, in the assay on CP247 and in the assay with CP265 was “inactive” throughout. For the same molecule, the outcome with CP238, in the assay on CP250, with CP252, in the assay on CP256, with CP260 and in the assay on CP262 was inactive. Moreover, in the assay on CP266, the outcome was inactive.
With `C[C@@H](O)[C@H]1C(=O)N2C(C(=O)O)=C(S[C@@H]3CN[C@H](C(=O)N(C)C)C3)[C@H](C)[C@H]12`, the Potency result in the assay with CP237, with CP247 and with CP265 was “inactive” each time. Besides, the molecule was called inactive in the assay on CP238, in the assay on CP250, with CP252, with CP256, in the assay with CP260 and in the assay with CP262. For the same molecule, the call in the assay with CP266 was inactive.
As to `CCCNC(=O)NS(=O)(=O)c1ccc(Cl)cc1`, the Potency result with CP237, in the assay on CP247 and with CP265 was “inactive” each time. In addition, the molecule was classed as inactive in the assay with CP238, in the assay with CP250, in the assay with CP252, in the assay on CP256, in the assay with CP260 and in the assay with CP262. Also, the result with CP266 was inactive.
For the molecule `CCCCCN(C)CCC(O)(P(=O)(O)O)P(=O)(O)O`, the Potency entry in the assay on CP237, in the assay on CP247 and in the assay on CP265 was “inactive” throughout. The molecule was called inactive with CP238, in the assay with CP250, in the assay on CP252, with CP256, in the assay with CP260 and with CP262. For the same molecule, in the assay with CP266, the result was inactive.
For `CC(=O)O[C@]1(C(C)=O)CC[C@H]2[C@@H]3C=C(Cl)C4=CC(=O)[C@@H]5C[C@@H]5[C@]4(C)[C@H]3CC[C@@]21C`, the outcome in the assay on CP238, in the assay with CP250 and in the assay with CP252 was inactive. Moreover, the Potency result with CP247 and in the assay on CP265 was “inactive” in each case.
For `CN(C)CCC(c1ccccc1)c1ccccn1` (centres undefined), the Potency result with CP237 and in the assay on CP247 was “inactive” in each case. Besides, the molecule was classed as inactive with CP238, in the assay with CP250, in the assay with CP252, in the assay with CP256, in the assay on CP260 and with CP262. In the assay with CP266, the outcome was inactive. Further, the Potency with CP265 is 12.6 µM (active).
For the molecule `CC1=C(/C=C/C(C)=C/C=C/C(C)=C/C(=O)Nc2ccc(O)cc2)C(C)(C)CCC1`, in the assay on CP247, the Potency was 7.94 µM (active). Further, the result with CP256 was inactive.

The values above are taken from PubChem BioAssay (NCATS).
